These results are taken from PubChem BioAssay (NCATS).

A number with no mark means an inactive call. Records with an inconclusive call do not appear. The source made the active and inactive calls. Unless noted, calls come from the whole dose curve; as a rule, active = well fitted curve in the direction sought with a large enough effect; inconclusive = small, poorly fitted or top-dose-only effect, or another doubt; inactive = no such curve, though single readings can be large; an effect the other way counts as inactive or inconclusive.

Experiment [1] concerns the target Lysosomal acid glucosylceramidase (Homo sapiens) (UniProt P04062). The experiment can be described thus: Glucocerebrosidase-p2 (AID 348; in the data active = potency below about 10 µM; note: potency is the fitted concentration of half-maximal effect). The note with it: purified GBA, blue fluorogenic substrate, 40 min. In outline:
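Normal human glucocerebrosidase (0.2 nM) with blue fluorogenic substrate (80 uM final) in citrate/phosphate pH 5.9 with 10mM sodium taurocholate, 0.01% tween-20; 40 min RT, NaOH/glycine stop; fluorescence Ex 365/Em 440; AC50 from a titration from 0.6 nM upwards.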

The nature of experiment [2]: AP1 Signaling Pathway (AID 357; active = well fitted curve in either direction with a large enough effect, not every such curve was filed as active; note: % is set by controls: 0 for no effect and ±100 for the full control effect). The note with it: ME-180 AP-1-bla reporter, EGF-induced, beta-lactamase ratio, 5 h; at 7.69 µM (top of the series) unless noted. In outline: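 AP-1-bla ME-180 cells, Opti-MEM + 0.5% dialyzed FBS, plated overnight 37 °C. Cpd titration + EC50 EGF, 5 h 37 °C. CCF4 2.5 h RT; ex 405, em 460/530 ratio → %activity, AC50.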
Experiment [3] can be described thus: NFAT Signaling Pathway (AID 444; active = well fitted curve in either direction with a large enough effect, not every such curve was filed as active;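 note: carbachol stimulus at about its EC50 of 1 µM final; % is set by controls: 0 for no effect and ±100 for the full control effect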). The note with it: Jurkat NFAT-bla M1, carbachol, beta-lactamase ratio, 5 h; at 7.69 µM (top of the series) unless noted. In outline: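 Read-out: CCF4 FRET ratio (460 nm/530 nm) after 1 h RT dye loading, used for %activity and AC50 from titration series. Cells: Jurkat NFAT-β-lactamase/M1 line, treated with compound plus 1 uM carbachol for 5 h, 37 °C.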

Experiment [4] can be described thus: Stat Signaling Pathway (AID 446; active = well fitted curve in either direction with a large enough effect, not every such curve was filed as active;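 note: ME-180 cervical cancer cells given 40 pM IL-6 alongside compound; SIE-controlled beta-lactamase reporter measured as 460/530 nm FRET emission ratio; % is set by controls: 0 for no effect and ±100 for the full control effect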). The note with it: ME-180 SIE beta-lactamase reporter, IL-6 stimulated, 5 h; at 7.69 µM (top of the series) unless noted. In outline: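 FRET read-out (405 nm excitation, 460/530 nm emission) of a beta-lactamase reporter under a STAT-inducible element in ME-180 cervical carcinoma cells. Cells with compound receive 40 pM IL-6 for 5 h. Values are normalised to AC90 stimulation and AC90 JAK-inhibitor controls.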

For experiment [5], the target named is Glucocorticoid receptor (Homo sapiens) (UniProt P04150). Briefly: GR-GFP Redistribution (AID 450;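 active = compounds whose dose series gives a full or clear partial fitted curve of increased nuclear translocation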; note: potency is the fitted concentration of half-maximal effect). As to conditions: U2OS GR-GFP nuclear translocation, laser cytometry, 2 h.
Sequence of Glucocorticoid receptor (Homo sapiens) (P04150 whole entry, looked up): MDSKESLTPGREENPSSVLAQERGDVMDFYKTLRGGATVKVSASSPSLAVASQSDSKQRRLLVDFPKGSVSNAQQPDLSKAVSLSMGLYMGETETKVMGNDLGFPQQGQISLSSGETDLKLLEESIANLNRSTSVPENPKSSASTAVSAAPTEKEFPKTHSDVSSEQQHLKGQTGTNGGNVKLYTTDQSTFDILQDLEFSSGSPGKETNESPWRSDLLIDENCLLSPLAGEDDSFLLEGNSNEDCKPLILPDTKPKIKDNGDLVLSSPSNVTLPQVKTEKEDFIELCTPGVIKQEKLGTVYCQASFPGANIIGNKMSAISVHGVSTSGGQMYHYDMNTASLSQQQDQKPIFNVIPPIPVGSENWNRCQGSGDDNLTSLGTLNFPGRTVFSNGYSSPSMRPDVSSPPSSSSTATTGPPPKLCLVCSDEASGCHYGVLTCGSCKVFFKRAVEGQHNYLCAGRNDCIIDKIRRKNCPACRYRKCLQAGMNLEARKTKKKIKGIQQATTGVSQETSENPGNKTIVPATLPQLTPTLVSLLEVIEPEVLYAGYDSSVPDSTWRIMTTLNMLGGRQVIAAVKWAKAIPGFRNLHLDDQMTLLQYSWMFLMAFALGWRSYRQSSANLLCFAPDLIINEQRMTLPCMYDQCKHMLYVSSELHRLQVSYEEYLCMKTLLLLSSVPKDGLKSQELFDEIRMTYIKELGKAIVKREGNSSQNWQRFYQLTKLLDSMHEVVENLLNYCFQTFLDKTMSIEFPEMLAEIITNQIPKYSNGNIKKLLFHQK
The target is the same in experiment [6]. Briefly: GR-EFC Redistribution (AID 451; calls by dose curve; note: potency is the fitted concentration of half-maximal effect). As to conditions: CHO-K1 GR-EFC translocation, beta-gal luminescence, 2 h. In outline:
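Translocation of GR-ED fusion to nuclear EA restores b-gal, read by luminescence after 1 h room-temperature detection. Engineered CHO-K1 biosensor cells, 1,000/well, exposed 2 h at 37 C to titrations up to 46 uM final.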

The target of experiment [7] is Mitogen-activated protein kinase 10 (Mus musculus) (UniProt Q61831). The experiment can be described thus: JNK3 AlphaScreen Assay (AID 530; active = well fitted curve in either direction with a large enough effect, not every such curve was filed as active;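 note: kinase came from lysate of stimulated human HepG2 cells; signal reports phosphorylation of biotinylated GST-cJun 1-79 at Ser73 with 10 µM ATP; % is set by controls: 0 for no effect and ±100 for the full control effect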). The note with it: JNK3 lysate, c-Jun phosphorylation; series mostly up to 57.1 µM. In outline:
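Kinase buffer: 20 mM Tris-HCl pH 7.6, 10 mM MgCl2, 1 mM DTT, 0.1 mM Na3VO4, 0.01% Tween-20; ATP 10 uM. Substrate biotin-GST-cJun(1-79), enzyme from activated HepG2 lysates. Detection by Ser73 phospho-antibody AlphaScreen.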
(In general: Bead proximity is the source of the signal in Alpha formats.)

For experiment [8], the target named is 3',5'-cyclic-AMP phosphodiesterase 4B (Homo sapiens) (UniProt Q07343). The experiment can be described thus: qHTS Assay for Inhibitors of PDE-IV (AID 607; active = well fitted activation curve with a large enough effect in the main read-out, with a control signal flat, not every such curve was filed as active; note: % of control where 0% means no effect). As to conditions: HEK293 ACTOne CNG channel cells, membrane potential fluorescence; series mostly up to 22.9 µM. In outline:
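Cell-based read-out of cAMP via a modified cyclic nucleotide-gated channel and membrane potential dye (535/590 nm) in HEK293 cells expressing PDE4 endogenously. Compounds tested up to 22.9 uM final; 100 uM RO 20-1724 reference.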
(In qHTS, concentration-response curves come from the screen itself.)

The target of experiment [9] is Dual specificity protein kinase CLK4 (Homo sapiens) (UniProt Q9HAZ1). The experiment can be described thus: qHTS Assay for Inhibitors of CDC-like Kinase 4 (ADP-Glo Assay) (AID 1771). Note: nearly all actives have a fitted effect of over 70% in size. Note: potency is the fitted concentration of half-maximal effect. As to conditions: recombinant CLK4, ADP-Glo luminescence; series mostly up to 80 µM. The method, boiled down: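 25 nM Clk4, 100 uM RS peptide, 1 uM ATP (final); 2 mM MgCl2, 0.5 mM EGTA, 2.5 mM DTT, 0.01% Triton X-100; 1 hr RT. ADP-Glo readout: ATP depletion 45 min, conversion/luciferase 30 min, luminescence.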
Sequence of Dual specificity protein kinase CLK4 (Homo sapiens) (Q9HAZ1 whole entry, looked up): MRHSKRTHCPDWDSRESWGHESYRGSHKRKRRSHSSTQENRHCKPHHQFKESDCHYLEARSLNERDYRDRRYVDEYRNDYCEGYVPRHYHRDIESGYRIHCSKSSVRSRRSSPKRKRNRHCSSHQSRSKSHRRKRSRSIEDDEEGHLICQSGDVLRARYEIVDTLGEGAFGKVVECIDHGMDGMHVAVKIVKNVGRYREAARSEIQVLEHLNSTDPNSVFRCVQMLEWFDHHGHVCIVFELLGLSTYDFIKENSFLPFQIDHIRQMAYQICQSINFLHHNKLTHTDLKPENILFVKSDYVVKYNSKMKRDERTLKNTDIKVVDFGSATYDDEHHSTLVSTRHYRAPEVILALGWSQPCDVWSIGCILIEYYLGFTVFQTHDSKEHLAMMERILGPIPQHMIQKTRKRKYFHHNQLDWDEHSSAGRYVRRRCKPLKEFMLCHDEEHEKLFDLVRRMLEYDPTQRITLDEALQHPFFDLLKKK

For experiment [10] the target is unchanged. The experiment can be described thus: qHTS Assay for Inhibitors of CDC-like Kinase 4 (ADP-FP Assay) (AID 1795). Note: % is set by controls: 0 for no effect and ±100 for the full control effect; nearly all actives have a fitted effect of over 60% in size. As to conditions: Transcreener ADP fluorescence polarization; series mostly up to 50 µM. In outline: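 Recombinant human Clk4 (6.25 nM) phosphorylated RS repeat peptide (100 uM) with 1 uM ATP in Tris pH 7.5/MgCl2/EGTA/DTT/Triton buffer for one hour. ADP was quantified by Transcreener competitive fluorescence polarization against an ADP calibration curve.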

The target in experiment [11] is Ubiquitin carboxyl-terminal hydrolase 1 (Homo sapiens) (UniProt O94782). Briefly: Inhibitors of USP1/UAF1: Pilot qHTS (AID 504865).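 Note: rhodamine fluorescence freed from ubiquitin-rhodamine substrate followed over time; top concentration of the series differs between compounds; % is set by controls: 0 for no effect and ±100 for the full control effect; nearly all actives have a fitted effect of over 35% in size.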 The note with it: purified USP1/UAF1, Ub-rhodamine cleavage fluorescence; series mostly up to 54.9 µM. In outline: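 USP1/UAF1 complex (1nM) preincubated with compound 15 min at room temperature, then Ub-Rho substrate (150nM final) added. Fluorescence read kinetically at 480/540 nm, 6 reads every 60 seconds. Buffer: 50mM HEPES pH 7.8, 0.5mM EDTA, 0.1 mg/ml BSA, 1mM TCEP, 0.01% Tween-20.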
Sequence of Ubiquitin carboxyl-terminal hydrolase 1 (Homo sapiens) (O94782 whole entry, looked up): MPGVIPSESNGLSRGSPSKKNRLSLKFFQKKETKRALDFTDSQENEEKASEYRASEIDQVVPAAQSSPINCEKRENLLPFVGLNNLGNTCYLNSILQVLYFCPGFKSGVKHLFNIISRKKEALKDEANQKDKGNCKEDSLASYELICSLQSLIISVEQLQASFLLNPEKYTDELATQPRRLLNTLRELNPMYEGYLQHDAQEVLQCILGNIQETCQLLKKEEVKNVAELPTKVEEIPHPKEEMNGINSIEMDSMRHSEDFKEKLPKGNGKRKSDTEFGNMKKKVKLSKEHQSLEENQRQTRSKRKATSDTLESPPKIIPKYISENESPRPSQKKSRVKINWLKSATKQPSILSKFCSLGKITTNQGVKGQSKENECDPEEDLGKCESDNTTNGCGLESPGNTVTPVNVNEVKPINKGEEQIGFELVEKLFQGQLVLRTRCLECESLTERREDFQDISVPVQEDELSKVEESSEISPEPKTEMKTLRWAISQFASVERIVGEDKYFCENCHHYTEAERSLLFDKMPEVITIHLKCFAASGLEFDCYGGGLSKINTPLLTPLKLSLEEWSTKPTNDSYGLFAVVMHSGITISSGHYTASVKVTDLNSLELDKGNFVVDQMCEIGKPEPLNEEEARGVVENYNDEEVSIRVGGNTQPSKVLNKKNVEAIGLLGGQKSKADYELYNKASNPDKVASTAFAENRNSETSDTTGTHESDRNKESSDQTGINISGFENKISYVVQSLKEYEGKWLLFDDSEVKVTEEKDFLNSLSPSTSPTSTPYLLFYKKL

Experiment [12] can be described thus: Primary qHTS for small molecule stabilizers of the endoplasmic reticulum resident proteome: Secreted ER Calcium Modulated Protein (SERCaMP) assay (AID 1508630). Note: % is set by controls: 0 for no effect and ±100 for the full control effect. The note with it: SH-SY5Y GLuc-SERCaMP (Gaussia luciferase released on ER calcium loss) secretion, thapsigargin, luminescence; series mostly up to 38.4 µM. In outline:
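The SH-SY5Y reporter protocol was run at 3 concentrations up to 38.3 uM (primary) or 11 concentrations (follow-up): 16 h compound, 100 nM thapsigargin for 4 h, then extracellular luciferase luminescence.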

Experiment [13] has as its target Cytochrome P450 1A2 (Homo sapiens) (UniProt P05177). The experiment can be described thus: p450-cyp1a2 (AID 410; calls by dose curve; note: potency is the fitted concentration of half-maximal effect;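 for activity change, negative = inhibition: -100% = full effect of reference inhibitor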). The note with it: recombinant CYP1A2, luciferin-ME demethylation, luminescence; series mostly up to 57 µM. In outline: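 20nM CYP1A2, 100uM Luciferin-ME (=Km), 100mM KPO4; cpd 10 min RT; +NADPH regen, 60 min RT; stop/detect 20 min; luminescence. Normalized to furafylline 57 uM = full inhibition.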

Experiment [14] is described as follows: qHTS Assay for Identification of Small Molecule Agonists for Hypoxia Response Element Signaling Pathway (AID 914; active = well fitted activation curve with a large enough effect in the signal ratio, with a control signal flat, not every such curve was filed as active; the % refers to the signal ratio; note: potency is the fitted concentration of half-maximal effect). As to conditions: ME-180 (cervical carcinoma) HRE-bla reporter, beta-lactamase ratio, CoCl2, 17 h; activation: active compounds read high. In outline: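 Cells were plated overnight, pin-dosed with compound in a titration series, co-stimulated with EC50 CoCl2 and incubated 17 hours at 37 degrees Celsius. CCF4 substrate was then loaded, and AC50 values came from the 460nm/530nm ratio.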

Experiment [15] has as its target Cytochrome P450 3A4 (Homo sapiens) (UniProt P08684). The experiment can be described thus: qHTS Assay for Activators of Cytochrome P450 3A4 (AID 885). Note: nearly all actives have a fitted effect of over 65% in size. As to conditions: recombinant CYP3A4, Luciferin-PPXE luminescence, 60 min; series mostly up to 57.1 µM. In outline:
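Luminescent readout of luciferin formed from 25 uM Luciferin-PPXE (KM level) by 20 nM CYP3A4 in 200 mM KPO4, with 60 min NADPH-driven reaction at room temperature after 10 min compound exposure. Ketoconazole (57 uM) defined 100% inhibition.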

For experiment [16] the target is unchanged. The experiment can be described thus: qHTS Assay for Inhibitors and Substrates of Cytochrome P450 3A4 (AID 884). Note: potency is the fitted concentration of half-maximal effect; nearly all actives have a fitted effect of over 50% in size. As to conditions: recombinant CYP3A4, Luciferin-PPXE luminescence; series mostly up to 57.1 µM. The method, boiled down:
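Luminescent readout of luciferin produced by CYP3A4 (20 nM) dealkylation of Luciferin-PPXE, 25 uM (its KM). NADPH-driven reaction ran 60 min at RT after 10 min compound preincubation; data scaled to 57 uM ketoconazole as 100% inhibition.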

Experiment [17] concerns the target Cytochrome P450 2C19 (Homo sapiens) (UniProt P33261). The experiment can be described thus: qHTS Assay for Inhibitors and Substrates of Cytochrome P450 2C19 (AID 899). Note: potency is the fitted concentration of half-maximal effect; nearly all actives have a fitted effect of over 60% in size. The note with it: recombinant CYP2C19, luciferin-H EGE luminescence; series mostly up to 57.1 µM. In outline: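 5nM enzyme + 10uM Luciferin-H EGE (=KM), 50mM KPO4; cpd pin-transferred, 10 min 37C; NADPH regen, 60 min 37C; stopped w/ luciferin detection reagent, 20 min; luminescence. Normalized to 57uM ketoconazole (AC100).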

Sequence of 3',5'-cyclic-AMP phosphodiesterase 4B (Homo sapiens) (Q07343 whole entry, looked up): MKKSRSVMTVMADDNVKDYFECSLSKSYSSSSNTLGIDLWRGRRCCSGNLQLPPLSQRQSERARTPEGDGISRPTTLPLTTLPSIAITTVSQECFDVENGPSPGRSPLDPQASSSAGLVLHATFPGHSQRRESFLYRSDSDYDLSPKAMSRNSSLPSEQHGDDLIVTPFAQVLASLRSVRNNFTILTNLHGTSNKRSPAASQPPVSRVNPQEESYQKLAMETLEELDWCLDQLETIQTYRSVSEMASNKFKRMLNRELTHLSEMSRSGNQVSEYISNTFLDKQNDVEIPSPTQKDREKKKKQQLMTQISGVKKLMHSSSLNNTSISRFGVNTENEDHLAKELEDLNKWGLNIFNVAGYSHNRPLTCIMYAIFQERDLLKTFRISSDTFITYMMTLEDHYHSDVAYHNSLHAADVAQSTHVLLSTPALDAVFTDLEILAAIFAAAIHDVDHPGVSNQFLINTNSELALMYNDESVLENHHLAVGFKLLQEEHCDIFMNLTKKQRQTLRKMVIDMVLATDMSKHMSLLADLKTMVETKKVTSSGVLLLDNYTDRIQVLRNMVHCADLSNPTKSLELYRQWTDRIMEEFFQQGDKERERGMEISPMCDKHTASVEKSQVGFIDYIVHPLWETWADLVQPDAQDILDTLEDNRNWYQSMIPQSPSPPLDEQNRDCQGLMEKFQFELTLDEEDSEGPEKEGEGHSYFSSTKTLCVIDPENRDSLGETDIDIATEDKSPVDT
Sequence of Lysosomal acid glucosylceramidase (Homo sapiens) (P04062 whole entry, looked up): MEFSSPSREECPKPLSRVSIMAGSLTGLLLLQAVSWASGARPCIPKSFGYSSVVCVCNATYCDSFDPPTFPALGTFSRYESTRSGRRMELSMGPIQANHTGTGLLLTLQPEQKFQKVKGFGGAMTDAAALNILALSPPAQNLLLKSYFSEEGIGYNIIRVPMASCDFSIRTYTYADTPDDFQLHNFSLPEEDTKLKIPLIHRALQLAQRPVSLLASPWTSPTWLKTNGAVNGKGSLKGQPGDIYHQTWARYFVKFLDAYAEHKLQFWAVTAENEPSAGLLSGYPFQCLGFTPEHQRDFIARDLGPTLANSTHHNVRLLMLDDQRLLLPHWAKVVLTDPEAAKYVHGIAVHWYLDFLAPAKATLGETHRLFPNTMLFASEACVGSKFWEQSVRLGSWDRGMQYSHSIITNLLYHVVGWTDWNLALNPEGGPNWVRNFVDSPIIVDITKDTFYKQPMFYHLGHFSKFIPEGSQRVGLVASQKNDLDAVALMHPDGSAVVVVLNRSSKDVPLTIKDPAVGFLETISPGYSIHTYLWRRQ
Sequence of Cytochrome P450 3A4 (Homo sapiens) (P08684 whole entry, looked up): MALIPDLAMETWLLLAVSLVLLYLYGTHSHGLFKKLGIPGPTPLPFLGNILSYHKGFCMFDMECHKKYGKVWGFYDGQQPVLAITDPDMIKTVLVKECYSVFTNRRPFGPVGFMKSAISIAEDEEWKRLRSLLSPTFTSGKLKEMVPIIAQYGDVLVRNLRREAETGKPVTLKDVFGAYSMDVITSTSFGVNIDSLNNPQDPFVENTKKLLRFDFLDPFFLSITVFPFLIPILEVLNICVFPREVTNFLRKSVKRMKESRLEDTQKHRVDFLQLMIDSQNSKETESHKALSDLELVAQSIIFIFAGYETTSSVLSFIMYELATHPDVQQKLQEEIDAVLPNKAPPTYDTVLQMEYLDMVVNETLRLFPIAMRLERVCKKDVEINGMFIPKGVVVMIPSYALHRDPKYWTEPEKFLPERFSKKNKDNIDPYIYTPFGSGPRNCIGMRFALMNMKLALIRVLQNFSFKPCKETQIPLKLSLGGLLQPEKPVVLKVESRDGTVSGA
Sequence of Cytochrome P450 1A2 (Homo sapiens) (P05177 whole entry, looked up): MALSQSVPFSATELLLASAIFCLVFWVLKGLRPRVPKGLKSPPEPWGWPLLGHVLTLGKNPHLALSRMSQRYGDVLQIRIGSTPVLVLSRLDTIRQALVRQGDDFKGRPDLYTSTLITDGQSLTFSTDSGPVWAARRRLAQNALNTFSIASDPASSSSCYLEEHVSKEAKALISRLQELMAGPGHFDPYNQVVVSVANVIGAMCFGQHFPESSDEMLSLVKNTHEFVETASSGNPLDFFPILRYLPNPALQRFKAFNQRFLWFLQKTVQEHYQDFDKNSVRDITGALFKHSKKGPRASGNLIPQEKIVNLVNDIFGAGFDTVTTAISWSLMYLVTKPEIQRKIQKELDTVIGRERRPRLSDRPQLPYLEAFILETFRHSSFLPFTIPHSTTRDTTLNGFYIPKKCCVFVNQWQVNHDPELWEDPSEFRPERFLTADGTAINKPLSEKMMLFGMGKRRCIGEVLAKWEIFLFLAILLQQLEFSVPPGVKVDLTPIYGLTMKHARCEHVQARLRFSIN
Sequence of Cytochrome P450 2C19 (Homo sapiens) (P33261 whole entry, looked up): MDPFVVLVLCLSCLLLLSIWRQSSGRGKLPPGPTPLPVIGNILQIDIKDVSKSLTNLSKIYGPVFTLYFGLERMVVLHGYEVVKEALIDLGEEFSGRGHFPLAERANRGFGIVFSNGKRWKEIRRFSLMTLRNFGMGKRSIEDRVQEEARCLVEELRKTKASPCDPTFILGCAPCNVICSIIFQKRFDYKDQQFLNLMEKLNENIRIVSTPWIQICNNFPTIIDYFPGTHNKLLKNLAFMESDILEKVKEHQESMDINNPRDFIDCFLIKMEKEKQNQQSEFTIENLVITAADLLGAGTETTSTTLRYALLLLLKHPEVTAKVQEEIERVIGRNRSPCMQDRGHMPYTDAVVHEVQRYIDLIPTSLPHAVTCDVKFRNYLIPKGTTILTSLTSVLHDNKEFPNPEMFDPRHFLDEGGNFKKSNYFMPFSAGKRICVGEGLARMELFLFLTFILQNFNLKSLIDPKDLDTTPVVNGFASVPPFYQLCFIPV

On to `COc1cccc(Cn2c(=O)cnc3cnc(Nc4ccccc4)nc32)c1`, for which the Potency in experiment [1] was greater than 11.4 µM; in experiment [5] it was greater than 46 µM; in experiment [6], greater than 46 µM; in experiment [9], 2.24 µM (active). Moreover, the activity change, negative = inhibition is -26.5% in experiment [2] and 17.1% in experiment [3]. Further, the activity, negative = inhibition in experiment [4] is -29.7%. Further, the Potency result in experiment [7], in experiment [8], in [10] and in experiment [11] was “inactive” each time. Besides, in experiment [12], the result was inactive.
For the molecule `COc1ccc(-c2nc3cnc(N(C)C)nc3n(-c3ccccc3)c2=O)cc1`, the Potency is greater than 11.4 µM in experiment [1], greater than 9.22 µM in experiment [5] and greater than 46 µM in experiment [6]. Moreover, the activity change, negative = inhibition in experiment [2] is 0.239%; in experiment [3], 3.47%. Besides, the activity, negative = inhibition in experiment [4] is 3.24%. Also, the Potency result in experiment [7], in experiment [9], in [10] and in experiment [11] was “inactive” in each case. Also, the outcome in experiment [12] was inactive.
Regarding `COc1ccc(Oc2ncc3nc(-c4ccc(F)cc4)c(=O)n(C4CC4)c3n2)cc1`, the results for the Potency in experiment [1], in experiment [5] and in experiment [6] were greater than 11.4 µM, greater than 9.22 µM and greater than 46 µM, respectively. For the same molecule, in experiment [2], the activity change, negative = inhibition is 0.828%. The activity, negative = inhibition in experiment [4] is 14.5%. Besides, the Potency result in experiment [7], in experiment [8], in [9], in [10] and in experiment [11] was “inactive” in each case. Moreover, the outcome in experiment [12] was inactive.
Take `CCNc1ncc2nc(-c3ccc(Cl)cc3)c(=O)n(Cc3cccc(OC)c3)c2n1`: the Potency in experiment [1] is greater than 11.4 µM; in experiment [5] it was greater than 9.22 µM; in experiment [6], greater than 46 µM; in experiment [14] it was 0.316 µM (active). For the same molecule, the Potency result in [13], in experiment [7], in experiment [8], in experiment [9], in experiment [10] and in experiment [11] was “inactive” throughout. The outcome in [12] was inactive.
Take `Cc1cnc(CNc2ccnc(-c3cccc(C#N)c3)n2)cn1`: the Potency in [1] is greater than 11.4 µM; in experiment [13] it was 1.26 µM (active); in experiment [5] it was greater than 46 µM; in [6], greater than 46 µM; in experiment [9], 15.8 µM (active). Further, the activity change, negative = inhibition in experiment [2] is -12.1%; in experiment [3], 16.3%. Moreover, the activity, negative = inhibition in experiment [4] is 6.8%. The Potency result in [7], in [8], in experiment [15] and in experiment [11] was “inactive” throughout. In experiment [12], the outcome was inactive.
With `COc1ccc(CNc2cc(-c3ccccc3OC)ncn2)c(OC)c1`, the Potency in experiment [1] is greater than 11.4 µM; in experiment [5] it was greater than 46 µM; in experiment [6] it was greater than 46 µM; in [16], 6.31 µM (active); in experiment [17], 2 µM (active). Besides, the activity change, negative = inhibition in [2] is -6.46%; in experiment [3] it was 17.7%. In addition, in experiment [4], the activity, negative = inhibition is 5.25%. The Potency entry in experiment [7], in experiment [8], in [15], in experiment [9], in experiment [10] and in experiment [11] was “inactive” throughout. In addition, the outcome in experiment [12] was inactive.
`Cc1cnc(CNc2nc(-c3ccccc3C)nc3ccccc23)cn1`: the Potency in [1] is greater than 11.4 µM; in [13], 3.16 µM (active); in [5], greater than 46 µM; in experiment [6], greater than 46 µM. The activity change, negative = inhibition is -8.73% in experiment [2] and -6.95% in experiment [3]. The activity, negative = inhibition in experiment [4] was -5.75%. Further, the Potency entry in [7], in experiment [8], in [15], in experiment [9], in [10] and in [11] was “inactive” throughout. For the same molecule, in experiment [12], the outcome was inactive.
